# Results: article PMC7819943, “Rice protein-binding microarrays: a tool to detect cis-acting elements near promoter regions in rice”
# In all, about 68,000 sequences were measured (“fluorescence intensity (a.u.)”: median about 9,100, highest 2% from about 16,000 on). Only a selection was taken, and the highest values are over-represented in it overall.
# Target: OsWRKY34 (Oryza sativa, UniProt Q0JBA9 1-250)
# Assay: protein-binding microarray (RPBM); PBS, 2% BSA, 51.3 ng/ul salmon testes DNA, 50 uM zinc acetate, 200 nM TF, 25 C, 1 h; high values mean tight binding
# Conditions: protein: recombinant; tags: N-terminal polyhistidine and DsRed monomer fusion (pET32a); label: CyDye5-dUTP incorporated in the synthesized complementary strand; 3' TTTTT single-stranded linker to array surface; dsDNA, one strand shown
# Procedure, shortened: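 The binding signal is fluorescence intensity per array feature (arbitrary units). Readings came from an Axon 4000B scanner after a washed, 2% BSA-blocked, double-stranded custom Agilent array had been incubated for 1 h at 25 °C with 200 nM protein and 50 µM zinc acetate. The protein was a Ni–NTA-purified transcription factor fused N-terminally to polyhistidine and DsRed, expressed in E. coli BL21-CodonPlus.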
# Sequence of OsWRKY34 (Q0JBA9 entry or part of it): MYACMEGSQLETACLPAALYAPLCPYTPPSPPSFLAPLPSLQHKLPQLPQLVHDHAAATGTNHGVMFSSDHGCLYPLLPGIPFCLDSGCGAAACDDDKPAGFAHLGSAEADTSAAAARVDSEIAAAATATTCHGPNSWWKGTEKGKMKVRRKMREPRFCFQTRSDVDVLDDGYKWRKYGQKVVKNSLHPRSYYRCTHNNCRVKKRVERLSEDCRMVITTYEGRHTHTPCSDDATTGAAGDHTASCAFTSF
row,Sequence,binding signal
1,TTTCTTTTTCTTGGTTTTTTTTTGTCTTTTCTTCTTTTTCCGGAGTCACCTAGTGCAG,18200 fluorescence intensity (a.u.)
2,TTCGTTTTGACTTTTTTCTTAGTAAAACTTTTATGTTTGACGGAGTCACCTAGTGCAG,11600 fluorescence intensity (a.u.)
3,GTTTCCATTTATCTGTTCGCAGTCAGTTCCAAGAAGTACCCGGAGTCACCTAGTGCAG,8340 fluorescence intensity (a.u.)
4,TGGCTCTCTCGCTCCTATGTGGCTATGTCTGTCTACCTAACGGAGTCACCTAGTGCAG,10800 fluorescence intensity (a.u.)
5,TATTGTGTACTACATCTTTTATTATTTCTTTCAAATTTCACGGAGTCACCTAGTGCAG,10500 fluorescence intensity (a.u.)
6,GCGGCGCGGTGCGCTCGGGTGGGGCCGGTCGACGTCTGCACGGAGTCACCTAGTGCAG,8120 fluorescence intensity (a.u.)
7,CGTTGACTTTTCTAAACATGTTTGACCGTTCGTCTTATTCCGGAGTCACCTAGTGCAG,28400 fluorescence intensity (a.u.)
8,ACATAACACCACTTGATACTATTTCTCTTAATTAATTACTCGGAGTCACCTAGTGCAG,9670 fluorescence intensity (a.u.)
9,TTTATCGCTTTGACTGTTCTACATCTTGCCTCGCCGTGCACGGAGTCACCTAGTGCAG,9040 fluorescence intensity (a.u.)
10,TTTCCAACCTGATCGGGTGCTGCCTTTTCATTCTTCCCTCCGGAGTCACCTAGTGCAG,8430 fluorescence intensity (a.u.)
11,CACCGTTAATTTTTTCTCACATGTTTGACCATTCATCTTACGGAGTCACCTAGTGCAG,14400 fluorescence intensity (a.u.)
12,ATATTTCCTGTTTGCTCTGTGTTTTCTTCCACCTTCCATTCGGAGTCACCTAGTGCAG,9830 fluorescence intensity (a.u.)
13,ACTATGGGCTTTTGCATCAACAATTGCGAATTTTTTGTATCGGAGTCACCTAGTGCAG,9280 fluorescence intensity (a.u.)
14,TCTTTTGTCACATCTTTATAATATTGCCCATGGCACATACCGGAGTCACCTAGTGCAG,8490 fluorescence intensity (a.u.)
15,GGGTATTGTAGTAACTTCCTGTGCACCATCGGGGTTAAGACGGAGTCACCTAGTGCAG,10500 fluorescence intensity (a.u.)
16,TTTTTAGTACATGTTTGACCGTTCGTCTTATTCAAAAAATCGGAGTCACCTAGTGCAG,10700 fluorescence intensity (a.u.)
17,TAATACACTAGCCCCAATGTTTGTTTGCCTAATCTACTCTCGGAGTCACCTAGTGCAG,9080 fluorescence intensity (a.u.)
18,TTGAACCCTGCTCTCAGCTGAGCACCATGCAATAACTGTCCGGAGTCACCTAGTGCAG,8270 fluorescence intensity (a.u.)
19,CATCCGGCCATGGTGATGACCGGCGGCGATGATCAGCAGCCGGAGTCACCTAGTGCAG,48200 fluorescence intensity (a.u.)
20,TCTCTCTCCTTTTGTTGCTTCCATTTCTCGTTCTTGCACGCGGAGTCACCTAGTGCAG,10500 fluorescence intensity (a.u.)
21,TATATATATATATATATATATATATATATATGGTGGTGTTCGGAGTCACCTAGTGCAG,20500 fluorescence intensity (a.u.)

row,Sequence,binding signal
1,AGCAAATTCCTTTATGTTTTTTCTTATGTCTTCTCCAGCTCGGAGTCACCTAGTGCAG,9040 fluorescence intensity (a.u.)
2,TACTCCTTATATTCCTTCATTTTTCAGCCTCGATCAGCTCCGGAGTCACCTAGTGCAG,8130 fluorescence intensity (a.u.)
3,GTGGTGGTGCGCGGCGGCGGCGGCGGGGAGGGGTGTGTGTCGGAGTCACCTAGTGCAG,24500 fluorescence intensity (a.u.)
4,CCACAGTTAATTCCACACATACATGCACGCGTCTATATATCGGAGTCACCTAGTGCAG,11200 fluorescence intensity (a.u.)
5,TTTAAAACTAGGACCTGAGTAAATATTTTTCTTGAGTTTTCGGAGTCACCTAGTGCAG,8040 fluorescence intensity (a.u.)
6,GTGGTCCGGTGGTGGGGTGATGGGGCGTGGCGGTTCTGTCCGGAGTCACCTAGTGCAG,15400 fluorescence intensity (a.u.)
7,CTGTTCCGCCACCTACCACCGAGCCGTTGTCTCCCATGACCGGAGTCACCTAGTGCAG,10100 fluorescence intensity (a.u.)
8,TTGGCGAGCGAGCTGTGTGGTGGTGGTGGTGGGTGAGTGGCGGAGTCACCTAGTGCAG,13600 fluorescence intensity (a.u.)
9,ACCATTGATTTTTCAGTACGTGTTTGACCATTCGTCTTATCGGAGTCACCTAGTGCAG,13300 fluorescence intensity (a.u.)
10,AGTGGTGCATTCTGTTTTTTTATATATTATTATTTGTTTACGGAGTCACCTAGTGCAG,9050 fluorescence intensity (a.u.)
11,AATTGGGAAAATTGGAACCGTGCCACTCCATCATGTTTTCCGGAGTCACCTAGTGCAG,8210 fluorescence intensity (a.u.)
12,GAGGTGGTGGTGGTGGTGGTGGATGGCGCCCTGCTTTGACCGGAGTCACCTAGTGCAG,23500 fluorescence intensity (a.u.)
13,GCTAGACTATCATCAGCAAGCTAGCAATTAAAGGCCTTGTCGGAGTCACCTAGTGCAG,64200 fluorescence intensity (a.u.)
14,GGGTTGGTTCCTGCCTCTCGAGTCTCAGCAAGTGTGTCACCGGAGTCACCTAGTGCAG,11500 fluorescence intensity (a.u.)
15,CCTTTCACCCGCCCAAACTCATCCATCCATCGATCGCCCTCGGAGTCACCTAGTGCAG,8560 fluorescence intensity (a.u.)
16,ATGCTCCTACTTTCCTTTGCTGTATATATTACTCCATTTGCGGAGTCACCTAGTGCAG,8260 fluorescence intensity (a.u.)
17,TCTTGTATTCTCCACTAGTCTTGGGTCATCCATTCTTCAGCGGAGTCACCTAGTGCAG,8550 fluorescence intensity (a.u.)
18,CAATTGGTTGGGTTTCTTGTGCCTACCTGTGTTTAAGTTCCGGAGTCACCTAGTGCAG,9160 fluorescence intensity (a.u.)
19,CGTTTTTTAATAGATGACGCCGTTGACTTTTTCTCACATGCGGAGTCACCTAGTGCAG,31400 fluorescence intensity (a.u.)
20,GGGACCCGATTTGGGCGGTATATACCTTACTTCACGTGCACGGAGTCACCTAGTGCAG,8920 fluorescence intensity (a.u.)
21,GGAATATTCTCACATCTCAGCCATCCATTTTCCATCTCAACGGAGTCACCTAGTGCAG,9090 fluorescence intensity (a.u.)
